Measured values published in PubChem BioAssay AID1508600 (Functional Genomics Laboratory (NCATS/FGL), 2020).
Screen size: about 53,000 sequences; about 3,700 (7%) were called active.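 The calls were made as follows: active = gene knockdowns whose robust z-score for IL-1 alpha signal is at least 2 or at most -2, so actives lie on both sides; inactive = the rest.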 Many of the other results were omitted from the sample, so actives are more common in it than they were.

test: Components of the Cytosolic LPS Sensing Pathway: Gene Identification via Genome-wide siRNA Screen; settings: RAW264.7 macrophages, IL-1a HTRF, actives lie on both sides, screened at 100 nM (by protocol), cells primed 5 h with Pam3CSK4 first;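 also: robust z of the log signal after scaling to non-targeting control siRNA wells of the plate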
Procedure, shortened: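 Mouse macrophage line RAW264.7 is transfected with siRNA (100 nM final), grown 48h, primed with TLR ligand Pam3CSK4 5 h and given intracellular LipidA 24 h. IL-1a in supernatant is read by HTRF and viability by luminescence.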

z-score, inactive:
CCAUUAUCCUGGUGUGUAUTT against Olfr1362 -0.0735
CCAUGGAAUUCAAUUCCUUTT against Vmn2r66 0.0798
GGAAUUCCUUACCUUCUUATT against Cyp2c65 -0.269
CCCGUAAGGUAACAAACCGTT against Polr3k -1.14
GGUACCAACGUGUAUGGCATT against Gpaa1 0.182
CUAUGUGGUCACAAUAGAGTT against Olfr1360 0.411
GGUGAGCAAAGCCAAGAAGTT against Sgpl1 -1.42
GCUAAAUUUCCCAUAGGAATT against Pmch 0.822
GCGAUGUCAAUCAAUUCUGTT against Gpr37l1 0.513
GGACAAAGGCUGUAUUUUCTT against Tgm3 -1.07
CCUGUACCUGCGUAUUCAATT against Grap -1.63
GGUGGAAUUGAAGAGUUCATT against Rcor3 0.24
GGUAAAGAUCCAGUGCCGCTT against Tbc1d10c -1.02
GCCCUUAUUAAACCAUUUGTT against Usp9x -0.641
GGAUAAAGCCACAUUUGGUTT against Apoh -0.483
GGAAACUUCUUCCCGGUUGTT against Gsdmc 1.16
GGGACACCCUUUGAAGAUGTT against Ube2b -0.314
GGUGGAUGUCUUCUUCAACTT against Gata2 0.697
GGCUUCUGAUCUUACCUGGTT against Smim12 0.683
CCACAUGAGUGGACCUACGTT against Arid3c -1.33
GGAGAUGGUCUCAUUAAGCTT against Psmd13 -1.25
GCAAUGACAGAACAUACAGTT against Cts7 1.67
GGAAUUCUGACGUGAAGAATT against Olfr13 -0.987
GGAUUCUGAACCUUACAGATT against Hoxd9 1.61
GCGCAAAGUCGAAUCCAGUTT against Vgll1 -0.156
CCUUCUGCGGCUCAGUCUATT against Bach2os -0.199
GGGUCCCAAACAAUAACUUTT against Aebp1 1.7
GCAAAUGCACACUCUAGGATT against Ptprn2 -0.0741
GCCUAUUGUAGUGUUACAUTT against Cyp2c67 -0.887
GCAGCAGUUGGCUAAAACATT against Bbof1 -1.14
GGCUUACGUGGUGUGCACUTT against Galr1 0.345
GGAGCUGCUUGCUCAAAGATT against Tmem65 0.61
GGACCAGGUUUGUUUUUUATT against Stom 1.03
CCCUGUUGAUGAACAAAUCTT against Ddt -0.262
GCUGGUUGUAGUAAAACAGTT against Resf1 -1.29
GGGAAUCAAAGGCUUUGGGTT against Ms4a1 -1.15
CGGCCAUAUAAUUUUGAAUTT against Tbx20 0.233
GGAUGGUGAAAAUCUUGAGTT against Mindy1 1.39
GCACAACCAUAAUUCCAAATT against Olfr828 -0.343
GACGAAUAUCAUCUCACACTT against Olfr875 0.901
GCGAAUGAUAUGUAUCAGATT against Pik3r1 0.647
GGUAGUCUGAACACUCUAATT against Msto1 0.427
CCAAGCCUAAUAAAAUUCCTT against Lsr 0.867
GGACCUGAUCUUCAGGUUUTT against Gpc5 1.73
CCAACGCGAACGAGAACUATT against C1qb -0.0813
GGAGGCAGCUCCUAUGAUGTT against Rbm28 0.378
CCUAAAUCCUGCUAGGCGUTT against Cbln1 -1.03
CGACUAUAGACUCUUGAAUTT against 1810037I17Rik 0.573
GCGACCAUUUCGUUUUAGUTT against Frat1 1.07
GGGAGAGAGAAAAAGAAAATT against Park7 0.94
GGUCCAAGAAGACAAUGCUTT against Cga -0.102
GGCCUUUCACAACAUAAAATT against Chil6 -0.808
GCUAGACCUCACUGUUUUUTT against Sprr2i 1.03
GGAUCAGAACUUAUCUGUGTT against Utp23 0.383
GGGACAUUAAUAAACCUGATT against Omg -0.269
CCUGACGAUCAAAUCACUGTT against Mvb12a 0.0387

z-score, active:
CGACAGAGGAAAACAUAAATT against St13 -2.55
GCUGUACCCGAAUGAGUUUTT against Mgat2 2.54
GGACGACAGUGCAAAGCAUTT against Usb1 -2.33
GGAAAUCUACGAUUUCUAATT against Cyria 2.55
GCCAGCGACCUUUAGUACATT against Cmtm1 2.08
GGCUAUGUUCACCUGUGGATT against Kbtbd12 -2.66
UGCAAUCCGGAUCAAACGUTT against Cebpb -2.03
CGAACGAUUGAAGAUUUCUTT against Nat3 2.81
GCUGGCUGUUUCACUACAGTT against Tdh 3.19
GAGUGAUGCGCAUUUCGAGTT against Sf3b5 -2.53
GCGAAUCAGCACUUAUGGATT against Cd2ap 2.65
GGAUGAUCGCUUUUGCUAUTT against Caly 2.02
CGACAACAUUUUCCUGUCATT against Serpinc1 -2.07
